In the supplement of paper PMC4022240:
± gives the standard deviation.

Key:
Test in all cases: peptide microarray binding signal (635 nm), min-max normalized on array (fraction of array maximum); higher = stronger binding
Details in all cases: peptide region: H3 20-32
[1] = target: T1, HaloTag-ATRX ADD domain (163-292)
T1 chain: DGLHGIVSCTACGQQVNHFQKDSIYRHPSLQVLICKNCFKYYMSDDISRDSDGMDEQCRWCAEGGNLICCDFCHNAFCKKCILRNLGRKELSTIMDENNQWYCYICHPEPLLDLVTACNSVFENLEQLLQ
Summary of the method: (§1)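 Arrays carried histone 13-mer peptide–cellulose conjugates printed in triplicate on nitrocellulose alongside a Cy3 tracer. After overnight blocking at 4°C, they were incubated for 1 h at 4°C with biotin-labelled HaloTag reader fusions (10 nM to 1 μM) plus streptavidin-Alexa Fluor 647, or with rabbit histone antibodies (1:10,000 to 1:2,000) plus anti-rabbit Alexa 647. Scanning on an Axon GenePix 4000B used 635 nm for signal and 532 nm for misprints. The binding signal reported is each triplicate's mean spot intensity after per-library min-max scaling.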

[2] = target: HaloTag-ING2 PHD (mouse Ing2 200-280)
Summary of the method: as §1

[3] = target: anti-H3K4me3 antibody ab8580
Summary of the method: as §1

[4] = target: anti-H3K9me3 antibody ab8898
Summary of the method: as §1

[5] = peptide modifications: H3K23me2 H3K27me2, binder concentration: 1:2,000 dilution
[6] = peptide modifications: H3K23me2 H3K27me2, binder concentration: 1:10,000 dilution
[7] = peptide modifications: H3K23me2 H3K27me1, binder concentration: 1:2,000 dilution
[8] = peptide modifications: H3K23me2 H3K27me1, binder concentration: 1:10,000 dilution
[9] = peptide modifications: H3K23me2 H3K27me3, binder concentration: 1:2,000 dilution
[10] = peptide modifications: H3K23me2 H3K27me3, binder concentration: 1:10,000 dilution
[11] = peptide modifications: H3K23me3 H3K27me1, binder concentration: 1:2,000 dilution
[12] = peptide modifications: H3K23me3 H3K27me1, binder concentration: 1:10,000 dilution
[13] = peptide modifications: H3K23me3 H3K27ac, binder concentration: 1:2,000 dilution
[14] = peptide modifications: H3K23me3 H3K27ac, binder concentration: 1:10,000 dilution
[15] = peptide modifications: H3K23me3 H3K27me3, binder concentration: 1:2,000 dilution
[16] = peptide modifications: H3K23me3 H3K27me3, binder concentration: 1:10,000 dilution
[17] = peptide modifications: H3K23me2, binder concentration: 1:2,000 dilution
[18] = peptide modifications: H3K23me2, binder concentration: 1:10,000 dilution
[19] = peptide modifications: H3K23me3 H3K27me2, binder concentration: 1:2,000 dilution
[20] = peptide modifications: H3K23me3 H3K27me2, binder concentration: 1:10,000 dilution
[21] = peptide modifications: H3K23me3, binder concentration: 1:2,000 dilution
[22] = peptide modifications: H3K23me3, binder concentration: 1:10,000 dilution
[23] = peptide modifications: H3K23me2 H3K27ac, binder concentration: 1:2,000 dilution
[24] = peptide modifications: H3K23me2 H3K27ac, binder concentration: 1:10,000 dilution

LATKAARKSAPAT [H3 20-32 L A T Kme2 A A R Kme2 S A P A T]
peptide microarray binding signal ([1]; peptide modifications: H3K23me2 H3K27me2, binder concentration: 50 nM): 0.00511 ± 6.7e-05
peptide microarray binding signal ([1]; peptide modifications: H3K23me2 H3K27me2, binder concentration: 500 nM): 0.00781 ± 0.00026
peptide microarray binding signal ([2]; peptide modifications: H3K23me2 H3K27me2, binder concentration: 10 nM): 0.0143 ± 0.0011
peptide microarray binding signal ([2]; peptide modifications: H3K23me2 H3K27me2, binder concentration: 100 nM): 0.0265 ± 0.003
peptide microarray binding signal [3, 5]: 0.001114 ± 9.2e-06
peptide microarray binding signal [3, 6]: 0.000799 ± 8.3e-06
peptide microarray binding signal [4, 5]: 0.000861 ± 5.4e-05
peptide microarray binding signal [4, 6]: 0.000692 ± 1.9e-05

LATKAARKSAPAT [H3 20-32 L A T Kme2 A A R Kme S A P A T]
peptide microarray binding signal ([1]; peptide modifications: H3K23me2 H3K27me1, binder concentration: 50 nM): 0.00715 ± 0.00054
peptide microarray binding signal ([1]; peptide modifications: H3K23me2 H3K27me1, binder concentration: 500 nM): 0.0135 ± 0.00043
peptide microarray binding signal ([2]; peptide modifications: H3K23me2 H3K27me1, binder concentration: 10 nM): 0.0174 ± 0.00096
peptide microarray binding signal ([2]; peptide modifications: H3K23me2 H3K27me1, binder concentration: 100 nM): 0.0216 ± 0.00093
peptide microarray binding signal [3, 7]: 0.00978 ± 0.0012
peptide microarray binding signal [3, 8]: 0.0104 ± 0.00071
peptide microarray binding signal [4, 7]: 0.00618 ± 0.00062
peptide microarray binding signal [4, 8]: 0.00628 ± 0.00021

LATKAARKSAPAT [H3 20-32 L A T Kme2 A A R Kme3 S A P A T]
peptide microarray binding signal ([1]; peptide modifications: H3K23me2 H3K27me3, binder concentration: 50 nM): 0.0058 ± 9.2e-05
peptide microarray binding signal ([1]; peptide modifications: H3K23me2 H3K27me3, binder concentration: 500 nM): 0.00581 ± 0.00013
peptide microarray binding signal ([2]; peptide modifications: H3K23me2 H3K27me3, binder concentration: 10 nM): 0.01343 ± 4.8e-05
peptide microarray binding signal ([2]; peptide modifications: H3K23me2 H3K27me3, binder concentration: 100 nM): 0.0205 ± 0.00075
peptide microarray binding signal [3, 9]: 0.02482 ± 0.00013
peptide microarray binding signal [3, 10]: 0.0215 ± 0.00042
peptide microarray binding signal [4, 9]: 0.0892 ± 0.0073
peptide microarray binding signal [4, 10]: 0.0609 ± 0.0066

LATKAARKSAPAT [H3 20-32 L A T Kme3 A A R Kme S A P A T]
peptide microarray binding signal ([1]; peptide modifications: H3K23me3 H3K27me1, binder concentration: 50 nM): 0.00426 ± 0.00018
peptide microarray binding signal ([1]; peptide modifications: H3K23me3 H3K27me1, binder concentration: 500 nM): 0.00776 ± 0.00023
peptide microarray binding signal ([2]; peptide modifications: H3K23me3 H3K27me1, binder concentration: 10 nM): 0.0209 ± 0.0012
peptide microarray binding signal ([2]; peptide modifications: H3K23me3 H3K27me1, binder concentration: 100 nM): 0.0322 ± 0.00049
peptide microarray binding signal [3, 11]: 0.0821 ± 0.0052
peptide microarray binding signal [3, 12]: 0.0667 ± 0.0068
peptide microarray binding signal [4, 11]: 0.0232 ± 0.0031
peptide microarray binding signal [4, 12]: 0.0156 ± 0.0017

LATKAARKSAPAT [H3 20-32 L A T Kme3 A A R Kac S A P A T]
peptide microarray binding signal ([1]; peptide modifications: H3K23me3 H3K27ac, binder concentration: 50 nM): 0.00665 ± 0.00019
peptide microarray binding signal ([1]; peptide modifications: H3K23me3 H3K27ac, binder concentration: 500 nM): 0.0131 ± 0.00029
peptide microarray binding signal ([2]; peptide modifications: H3K23me3 H3K27ac, binder concentration: 10 nM): 0.0614 ± 0.0049
peptide microarray binding signal ([2]; peptide modifications: H3K23me3 H3K27ac, binder concentration: 100 nM): 0.0929 ± 0.0012
peptide microarray binding signal [3, 13]: 0.18 ± 0.021
peptide microarray binding signal [3, 14]: 0.218 ± 0.01
peptide microarray binding signal [4, 13]: 0.11 ± 0.011
peptide microarray binding signal [4, 14]: 0.042 ± 0.002

LATKAARKSAPAT [H3 20-32 L A T Kme3 A A R Kme3 S A P A T]
peptide microarray binding signal ([1]; peptide modifications: H3K23me3 H3K27me3, binder concentration: 50 nM): 0.00527 ± 0.00011
peptide microarray binding signal ([1]; peptide modifications: H3K23me3 H3K27me3, binder concentration: 500 nM): 0.00571 ± 0.00016
peptide microarray binding signal ([2]; peptide modifications: H3K23me3 H3K27me3, binder concentration: 10 nM): 0.0186 ± 0.00059
peptide microarray binding signal ([2]; peptide modifications: H3K23me3 H3K27me3, binder concentration: 100 nM): 0.0317 ± 0.00033
peptide microarray binding signal [3, 15]: 0.0764 ± 0.0055
peptide microarray binding signal [3, 16]: 0.116 ± 0.014
peptide microarray binding signal [4, 15]: 0.115 ± 0.01
peptide microarray binding signal [4, 16]: 0.08 ± 0.0081

LATKAARKSAPAT [H3 20-32 L A T Kme2 A A R K S A P A T]
peptide microarray binding signal ([1]; peptide modifications: H3K23me2, binder concentration: 50 nM): 0.00671 ± 0.00021
peptide microarray binding signal ([1]; peptide modifications: H3K23me2, binder concentration: 500 nM): 0.0138 ± 0.00038
peptide microarray binding signal ([2]; peptide modifications: H3K23me2, binder concentration: 10 nM): 0.0263 ± 0.0081
peptide microarray binding signal ([2]; peptide modifications: H3K23me2, binder concentration: 100 nM): 0.0536 ± 0.02
peptide microarray binding signal [3, 17]: 0.00836 ± 0.0018
peptide microarray binding signal [3, 18]: 0.0156 ± 0.0071
peptide microarray binding signal [4, 17]: 0.00609 ± 0.0003
peptide microarray binding signal [4, 18]: 0.00479 ± 0.00052

LATKAARKSAPAT [H3 20-32 L A T Kme3 A A R Kme2 S A P A T]
peptide microarray binding signal ([1]; peptide modifications: H3K23me3 H3K27me2, binder concentration: 50 nM): 0.00871 ± 0.00075
peptide microarray binding signal ([1]; peptide modifications: H3K23me3 H3K27me2, binder concentration: 500 nM): 0.0107 ± 0.0013
peptide microarray binding signal ([2]; peptide modifications: H3K23me3 H3K27me2, binder concentration: 10 nM): 0.0148 ± 0.0008
peptide microarray binding signal ([2]; peptide modifications: H3K23me3 H3K27me2, binder concentration: 100 nM): 0.0242 ± 0.0018
peptide microarray binding signal [3, 19]: 0.0639 ± 0.034
peptide microarray binding signal [3, 20]: 0.0807 ± 0.021
peptide microarray binding signal [4, 19]: 0.0464 ± 0.016
peptide microarray binding signal [4, 20]: 0.0257 ± 0.0034

LATKAARKSAPAT [H3 20-32 L A T Kme3 A A R K S A P A T]
peptide microarray binding signal ([1]; peptide modifications: H3K23me3, binder concentration: 50 nM): 0.00323 ± 0.00014
peptide microarray binding signal ([1]; peptide modifications: H3K23me3, binder concentration: 500 nM): 0.00476 ± 6.4e-05
peptide microarray binding signal ([2]; peptide modifications: H3K23me3, binder concentration: 10 nM): 0.00931 ± 0.00034
peptide microarray binding signal ([2]; peptide modifications: H3K23me3, binder concentration: 100 nM): 0.0181 ± 0.00055
peptide microarray binding signal [3, 21]: 0.0211 ± 0.0028
peptide microarray binding signal [3, 22]: 0.0168 ± 0.00023
peptide microarray binding signal [4, 21]: 0.0113 ± 0.0027
peptide microarray binding signal [4, 22]: 0.00634 ± 0.00064

LATKAARKSAPAT [H3 20-32 L A T Kme2 A A R Kac S A P A T]
peptide microarray binding signal ([1]; peptide modifications: H3K23me2 H3K27ac, binder concentration: 50 nM): 0.008464 ± 6.7e-05
peptide microarray binding signal ([1]; peptide modifications: H3K23me2 H3K27ac, binder concentration: 500 nM): 0.01538 ± 0.00011
peptide microarray binding signal ([2]; peptide modifications: H3K23me2 H3K27ac, binder concentration: 10 nM): 0.0514 ± 0.0022
peptide microarray binding signal ([2]; peptide modifications: H3K23me2 H3K27ac, binder concentration: 100 nM): 0.0701 ± 0.0049
peptide microarray binding signal [3, 23]: 0.0156 ± 0.00055
peptide microarray binding signal [3, 24]: 0.0145 ± 0.00025
peptide microarray binding signal [4, 23]: 0.0072 ± 0.0012
peptide microarray binding signal [4, 24]: 0.00513 ± 0.00017
